Bioassay records: PubChem BioAssay, National Center for Advancing Translational Sciences (NCATS)
Shown are actives, neighbours in structure and some others; about 3.8% of the full set was active somewhere.
A549 tox: A549 cytotoxicity, counter-screen for Nrf2 inhibitors; Potency, µM (doses to about 46 µM), for inactives: top-dose activity change, negative = cytotoxicity, usual class: inhibitors; A549 ARE-Fluc cells, CellTiter-Fluor viability, 18-24 h; 390,000 compounds, 0.16% hits; AID 504648; further: on the % scale 0 is the no-effect control and ±100 the full control effect
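A549 ARE-Fluc cells in 5% FBS OPTI-MEM, 5000 cells/well, rested 2 h then exposed to compounds in concentration-response for 18-24 h at 37 °C. Viability by CellTiter-Fluor fluorescence (Ex 405/Em 525) after 30 min; luciferase luminescence (BugLite, 15 min, RT) read afterwards.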
Nrf2 inh: blocks Nrf2 signaling. A549 ARE-Fluc reporter, luciferase luminescence, 18-24 h. Potency, µM (doses to about 46 µM), for inactives: at the highest dose activity change, negative = inhibition, hits mostly inhibitors. 360,000 compounds, 2.1% hits. AID 504444; further: on the % scale 0 is the no-effect control and ±100 the full control effect; nearly all actives have a fitted effect of over 60% in size
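Reporter: ARE-Fluc in A549. Exposure: 18-24 h, 37 °C, 5% CO2, 5% FBS OPTI-MEM. Readouts: fluorescent cytotoxicity (CellTiter-Fluor), then luminescent Nrf2 signal after BugLite.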
TGFb inhibitor: blocks TGF-b signaling; HepG2 CAGA-GFP TGF-b/SMAD3 reporter, GFP fluorescence, 18 h; TGF-beta stimulated, 500 pg/mL final; Potency, µM (series often up to 46.1 µM), for inactives: at the top dose activity, negative = inhibition, actives largely listed as inhibitors; 410,000 compounds, 1.2% hits; AID 588855; further: on the % scale 0 is the no-effect control and ±100 the full control effect; nearly all actives have a fitted effect of over 65% in size
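Using HEPG2 CAGA-GFP reporter cells at 1000 cells/well, we pinned test compounds, stimulated with recombinant TGF-beta (500 pg/mL final) and measured total well GFP after 18 h.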
ATXN2 expr inh: reduces ATXN2 reporter expression in HEK-293 cells; Potency, µM (titrated, usually from 57 µM), inactives show at the highest dose activity change, negative = inhibition, most hits filed as inhibitors; AID 1745845; HEK-293 ATXN2-luciferase reporter, luminescence, 24 h; 360,000 compounds, 0.72% hits; further: on the % scale 0 is the no-effect control and ±100 the full control effect; nearly all actives have a fitted effect of over 55% in size
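ATXN2-luciferase reporter cells (luciferase flanked by upstream and downstream ATXN2 gene portions) were treated 24 h at 37 °C with compounds at up to 57 uM. SteadyGlo luminescence gave expression; GF-AFC fluorescence gave viability.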
ATXN viability: cell viability loss in ATXN counter-screen | 400,000 compounds, 0.49% hits | S2 cells (HEK-293 line with an ATXN2-luciferase reporter) viability, CellTiter-Fluor protease fluorescence, 24 h | Potency, µM (series often up to 56.7 µM), most hits filed as cytotoxic | AID 651635; further: nearly all actives have a fitted effect of over 40% in size
HepG2 viability: HepG2 cytotoxicity, counter-screen for TGF-b inhibitors. HepG2 CAGA-GFP viability, ATP luminescence, 18 h. Potency, µM (series often up to 46.1 µM), inactives show top-dose activity change, negative = cytotoxicity, most hits filed as cytotoxic. 410,000 compounds, 0.76% hits
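HepG2 CAGA-GFP cells (1000/well, DMEM with 1% FBS) received compound, then TGF-beta at 500 pg/mL final, and were incubated 18 hours at 37 degrees C. Viability was read by CellTiter-Glo luminescence. Media-only wells were set as complete cell-killing and DMSO as no toxicity.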
An asterisk follows results filed as active; i = inactive; ? = inconclusive; nt = no result given; [ ] = another dose, or the depositor's remark. The call rests on the fitted dose curve; in most records, active means well fitted curve in the direction sought with a large enough effect; inconclusive means small, poorly fitted or top-dose-only effect, or another doubt; inactive means no such curve, though single readings can be large; an effect the other way counts as inactive or inconclusive. Potency means the concentration at half of the fitted maximal effect.

SMILES	A549 tox	Nrf2 inh	TGFb inhibitor	ATXN2 expr inh	ATXN viability	HepG2 viability
COc1cccc(Nc2nc(NCCO)c3ccccc3n2)c1	7%	?	13µM*	-12%	i	-36%
O=C(Nc1ccc(N2CCOCC2)cc1)c1ccc(Cl)nc1	-12%	0%	4%	0%	i	0%
CCN1c2ccccc2NC2N=C(OC)C(c3ccccc3)C21 (stereo not drawn)	21µM*	?	13µM*	?	i	11µM*
CCCN(CCC)C(=O)C1CCN(c2cc(C)nc3c(-c4ccc(Cl)cc4)c(C)nn23)CC1	0%	3%	0%	-3%	?	2%
Cc1ccc(/C=C2\SC(=S)N(CCCC(=O)Nc3ccccn3)C2=O)cc1	?	2.3µM*	4%	3.2µM*	i	-12%
C=C1C(=O)C2=CC1CCC(=O)C1(C)CCC(OC(C)=O)C(C)(C)C1CC2O (stereo not drawn)	?	15µM*	2.8µM*	?	nt	-98%
c1cc2c(cc1C1CCCCC1)c1c3n2CCCNC3CCC1 (stereo not drawn)	-1%	-7%	0%	28µM*	nt	13µM*
COc1ccc(Nc2oc(COc3ccccc3OC)nc2C#N)cc1	-2%	?	-15%	10µM*	i	-2%
C=CC[C@@H](Cc1ccc(F)cc1)C(=O)OC[C@H]1CCCN1C(=O)[C@@H](CC=C)CC(=O)N[C@@H](CO)Cc1ccccc1	-22%	?	?	?	?	-10%
COc1cccc2c1cc1c(=O)n(CC(=O)N3CCN(c4cccc(C)c4)C(C)C3)nc(C)n12 (stereo not drawn)	1%	14%	-1%	nt	nt	-1%
COc1ccc(C(=O)N2N=C(c3cccs3)CC2c2ccccc2O)cc1 (stereo not drawn)	?	18µM*	?	0%	?	11µM*
CCCCN1C(=O)C(CC(=O)NCCCCc2ccccc2)CC(C(=O)N(C)C)=C1C (stereo not drawn)	nt	nt	0%	-6%	i	-20%
Nc1nc2sc3c(c2cc1C(=O)NCC(=O)O)CCCC3	4%	8.2µM*	1%	?	i	-21%
C=CCC[C@@H](Cc1ccc(F)cc1)C(=O)OC[C@H](Cc1c[nH]c2ccccc12)NC(=O)[C@@H](CC=C)CC(=O)N[C@H](CO)Cc1ccccc1	-10%	-19%	?	-18%	?	13µM*
Cc1ccsc1/C=N/Nc1nc(=O)[nH]nc1C	-19%	?	?	?	i	11µM*
COc1ccccc1C(=O)NC(=O)CSc1nc(C)cs1	0%	-1%	1%	0%	i	-8%
Cc1nc(C(F)(F)F)ccc1C(=O)N1CCC1(C)C(=O)NCc1ccc(Cl)cc1 (stereo not drawn)	nt	nt	0%	8%	i	-12%
CC1(C(=O)Nc2ccc(Cl)c(C(F)(F)F)c2)Cc2c(-c3cccc(C(N)=O)c3)ccnc2O1 (stereo not drawn)	nt	nt	?	?	?	-59%
Cc1ccc(NC(=O)C(Cc2ccccc2)NS(=O)(=O)c2ccc3c(c2)c(=O)n(C)c(=O)n3C)cc1 (stereo not drawn)	-13%	-13%	?	-20%	i	-9%
COc1cccc(-c2nnc(NC(=O)c3ccc(S(=O)(=O)N4CC(C)OC(C)C4)cc3)o2)c1 (stereo not drawn)	-23%	9.2µM*	-19%	?	?	-14%
CC1CCc2nc(NC(=O)c3ccco3)sc2C1 (stereo not drawn)	-1%	?	-2%	11µM*	i	-40%
CCC(=O)OCC(=O)C1(OC(=O)CC)[C@H](C)C[C@H]2[C@H]3[C@H]([C@@H](O)C[C@@]21C)[C@@]1(C)C=CC(=O)C=C1C[C@H]3Cl (stereo partly drawn)	-8%	0.052µM*	31%	-14%	i	2%
COc1ccc(OCC(O)COc2ccc(OC)cc2)cc1	2%	4%	11%	9%	i	-6%
CCc1ccc(NC(=O)C2CCCN(S(=O)(=O)c3ccc4c(c3)CCCN4C(C)=O)C2)cc1 (stereo not drawn)	-1%	?	?	?	?	-7%
CCN1CCN(CCNC(=O)c2ccc(/C=C3/Sc4ccccc4N(Cc4cccc(Cl)c4)C3=O)cc2)CC1	?	?	?	25µM*	28µM*	22µM*
SMILES	A549 tox	Nrf2 inh	TGFb inhibitor	ATXN2 expr inh	ATXN viability	HepG2 viability
COc1cc(-c2nc3ccc4ccccc4c3c3c2CCC3)cc(OC)c1OC	-12%	?	6%	-18%	i	-7%
Cc1c(OCC(=O)N(C)c2ccccc2)ccc2c3c(c(=O)oc12)CCC3	3%	26%	0%	10%	i	-18%
O=C(CCl)N(O)c1ccc(C=Cc2ccccc2)cc1	-2%	14%	?	?	6.7µM*	-71%
COc1ccc(NC(=O)NNC(=O)C(C)Oc2ccc3ccccc3c2)cc1 (stereo not drawn)	-2%	17%	-7%	-3%	i	-2%
O=C1NC[C@@H](CCCCN2C[C@H](Cc3ccccc3)N(CC3CCCCC3)C(=O)C2=O)N(Cc2ccccc2)C1=O	nt	nt	nt	3%	?	nt
C/C(=N\Nc1nc2ccccc2nc1C)c1ccccc1O	-14%	0%	-24%	-21%	?	-17%
CC(=O)c1ccc(CCCCc2ccc(C(C)=O)cc2)cc1	1%	2%	3%	-13%	i	-7%
CSc1nn(CC(=O)Nc2ccc(C)cc2C)c(N)c1S(=O)(=O)c1ccc(Cl)cc1	-4%	-29%	?	?	?	-37%
Cc1cc(C)n(-c2ccc(C(=O)Nc3ccc(S(=O)(=O)N(C)C)cc3)cc2)n1	-23%	?	-13%	?	?	-38%
COCCCNC(=O)CN1C(=O)COc2ccc(S(=O)(=O)N3CCCC3)cc21	13%	11%	0%	15%	i	0%
CCCCOc1ccc(NC2=NC3(CCCC3)N=C(N)N2)cc1	25%	16%	15%	?	i	-28%
COc1ccc(CCNC(=O)C(=O)NCC2OCCN2S(=O)(=O)c2ccc3c(c2)OCCO3)cc1 (stereo not drawn)	-22%	9.2µM*	0%	-5%	i	-32%
Cc1cnn(C(=O)c2cc(-c3ccccc3)nc3ccccc23)c1	-1%	2%	?	-5%	i	10µM*
O=C(Nc1nc(-c2cccs2)c(C(=O)C(F)(F)F)s1)c1ccco1	2%	?	-16%	-5%	i	2%
Cc1ccc2nc(NC(=O)c3ccccn3)sc2c1	-2%	?	0%	?	?	-51%
COc1ccc(N(Cc2ccccc2)C(=O)c2nc(SC)ncc2Cl)cc1	-14%	?	13µM*	?	i	-30%
